# From PubChem
# Rows were chosen to be rich in hits. Some 32% of all compounds tested hit in one or more screens of this group.
# PostGolgi ctrl: yeast control strain growth, post-Golgi counter-screen; efflux-deficient yeast background strain, growth absorbance A615, 16 h; inhibition, % at 10 µM; 5% of 98,000 active; AID 738
# PostGolgi yeast: growth inhibition of a yeast mutant, post-Golgi transport screen. post-Golgi transport phenotypic cell assay. 0.9% of 98,000 active. inhibition, % at 10 µM;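 note: yeast cells grown in 1536-well plates; yeast grown about 18 h at 30C before absorbance read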
# CYP2C9 act: activators of human CYP2C9. 1.4% of 96,000 active. activation factor at 5 µM. recombinant CYP2C9, luciferin-H conversion, luminescence; active compounds read high; factor 1 = untreated enzyme, 0 = blocked;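 active = activation factor of 2 or more for CYP2C9 at a 5 µM dose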
# Target sequence (P11712 whole entry, looked up): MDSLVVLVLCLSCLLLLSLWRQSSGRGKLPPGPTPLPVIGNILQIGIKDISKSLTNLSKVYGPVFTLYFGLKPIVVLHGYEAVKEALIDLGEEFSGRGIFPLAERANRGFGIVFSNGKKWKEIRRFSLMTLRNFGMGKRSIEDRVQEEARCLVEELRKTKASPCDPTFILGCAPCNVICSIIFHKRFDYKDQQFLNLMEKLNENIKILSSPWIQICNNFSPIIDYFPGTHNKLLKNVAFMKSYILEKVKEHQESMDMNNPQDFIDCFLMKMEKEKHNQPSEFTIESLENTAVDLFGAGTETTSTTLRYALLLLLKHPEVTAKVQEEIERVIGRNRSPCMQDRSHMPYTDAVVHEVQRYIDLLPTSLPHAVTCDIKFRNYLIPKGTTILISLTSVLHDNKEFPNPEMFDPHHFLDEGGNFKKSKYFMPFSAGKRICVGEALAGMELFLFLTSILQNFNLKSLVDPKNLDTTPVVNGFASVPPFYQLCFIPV
# CYP2C19 act: increases human CYP2C19 enzyme activity; recombinant CYP2C19, luciferin-H EGE luminescence; active compounds read high; 0 = fully inhibited enzyme, 1 = untreated enzyme; P33261; 96,000 tested, under 10 active; AID 1025; activation factor at 5 µM;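 active = activation factor of at least 2 at 5 µM in the primary screen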
# CYP2C19 inh: human CYP2C19 inhibition; P33261; CYP2C19 Supersomes, luciferin-H EGE luminescence, 30 min; inhibition, % at 5 µM; 21% of 96,000 active;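 active = CYP2C19 inhibition above a set limit at 5 µM in the primary screen, cut at about 50% in these data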
# CYP2C9 inh: blocks human cytochrome P450 2C9; P11712; CYP2C9 Supersomes, luciferin-H conversion, luminescence; inhibition, % at 5 µM; 20% of 96,000 active; AID 777;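 active = blocking of liver enzyme CYP2C9 beyond about 50% at 5 µM, limit read from the data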
# A number is an active result; i = inactive; nt = no result given. Cut-off read from the data, not from the text of the source, unless noted: active = inhibition above about 30%; inactive = the rest.
SMILES,PostGolgi ctrl,PostGolgi yeast,CYP2C9 act,CYP2C19 act,CYP2C19 inh,CYP2C9 inh
CN1CCN(c2ncnc3c2cnn3-c2ccc(Cl)cc2)CC1,i,i,i,i,i,i
CCC(C)COC(=O)C(C#N)c1nc2ccccc2nc1N1CCCCC1 (stereo not given),i,i,i,i,i,66
CCOC(=O)C1CCN(C(=O)Cc2c(C(=O)O)n(C)c3ccccc23)CC1,i,i,i,i,i,i
O=C(C1CCN(S(=O)(=O)c2cccc3nsnc23)CC1)N1CCc2ccccc21,i,i,i,i,51,i
CN1CC2=Cc3ccccc3OC23Oc2ccccc2C=C3C1,i,i,i,i,54,58
COC(=O)/C(=C(/F)Sc1cc(C)c(O)c(C)c1)C(F)(F)F,i,i,i,i,81.7,94.1
Cc1c(NC(=O)CSc2nnc(-c3ccco3)n2-c2ccccc2)c(=O)n(-c2ccccc2)n1C,i,i,i,i,i,i
CCOc1c2c(nc3ccc(Cl)cc13)CCC2,36.2,i,i,i,i,i
CCCCN1CN(S(=O)(=O)c2cccs2)c2nc3ccccc3nc21,i,i,i,i,i,i
Cc1ccc(S(=O)(=O)N2c3ccccc3NC(=O)C2CC(=O)Nc2ccccc2)cc1 (stereo not given),i,i,i,i,56.9,88.6
COc1ccc(N2CCN(c3ncnc4c3[nH]c3ccccc34)CC2)cc1,i,i,i,i,i,i
CC1CN(S(=O)(=O)c2cccc(C(=O)NCc3ccc4c(c3)OCO4)c2)CC(C)O1 (stereo not given),i,i,i,i,i,i
O=C(CCc1ccc(S(=O)(=O)NC2CCCCC2)cc1)NCc1ccc(Cl)cc1,i,nt,i,i,i,i
COc1cc(NC(=O)C2CCN(S(=O)(=O)c3cccnc3)CC2)cc(OC)c1OC,i,i,i,i,i,i
CCOc1cccc(-c2nnc3sc(C4CCCCC4)nn23)c1,33,i,i,i,94,i
Cc1cc(C)c2c(N)c(C(=O)N3CCCCCC3)sc2n1,i,i,i,i,51,i
CC(=O)c1ccc(O)c(CO)c1,i,i,i,i,i,i
COc1ccc(N(C(C)C(=O)NC2CCCCCC2)S(C)(=O)=O)cc1 (stereo not given),i,i,i,i,i,i
O=C(NCc1ccccn1)c1ccc(N2CCCC2=O)cc1,i,i,i,i,i,i
Cc1nn(-c2ccccc2)c2c1C(c1ccncc1)C(C#N)=C(N)O2 (stereo not given),31.8,i,i,i,58.9,65.5
CCn1c(C(C)NC(C)=O)nc2ccccc21 (stereo not given),i,i,i,i,i,i
CCOC(=O)C(=O)c1csc(NC(=O)COc2ccc(N(C)S(=O)(=O)c3ccc(F)cc3)cc2)n1,i,i,i,i,57,59
COc1ccc(NC(=O)c2cncc(Br)c2)c(S(=O)(=O)N2CCOCC2)c1,i,i,i,i,55.3,i
Cc1nnc(NC(=O)CSc2nc(C(C)C)nc3ccccc23)s1,i,i,i,i,i,66
O=[N+]([O-])c1cc(Cl)cc(/C=N\Nc2ccccn2)c1O,i,80,i,i,54,50
SMILES,PostGolgi ctrl,PostGolgi yeast,CYP2C9 act,CYP2C19 act,CYP2C19 inh,CYP2C9 inh
O=C1OCCC1Sc1nnc(-c2cccs2)n1Cc1ccccc1 (stereo not given),i,i,i,i,i,i
c1csc(Cn2c(-c3cccs3)nc3ccccc32)c1,i,i,i,i,87,94
COc1ccc(NCc2nnc(SCC(=O)c3ccc(OC)cc3)n2C)cc1,i,i,i,i,i,i
CCCCCn1c(CN2CCN(c3cccc(Cl)c3)CC2)nc2c1c(=O)n(C)c(=O)n2C,nt,nt,i,i,i,55
COC(=O)CSc1n[nH]c(-c2ccncc2)n1,i,i,i,i,61.2,64.9
Cc1c(NC(=O)c2ccc(COc3ccc4ccccc4c3)o2)c(=O)n(-c2ccccc2)n1C,nt,nt,i,i,i,i
Cc1ccc(C(=O)N/C(=C\c2cccs2)C(=O)NCCCn2ccnc2)cc1C,i,i,i,i,i,54.1
CCOC(=O)C(C)Oc1ccc(C2NC(=O)NC(C)=C2C(C)=O)cc1Br (stereo not given),i,i,i,i,i,72.4
COc1cc(S(=O)(=O)n2c(C)nc3ccccc32)ccc1F,i,i,i,i,94,i
CC(C)(C)Nc1nc(SCc2ccccc2)nc(N2CCOCC2)n1,47.0,i,i,i,74.7,96.6
CC(C)(C)NC(=O)Cn1c(=O)oc2cc(S(=O)(=O)N3CCc4ccccc43)ccc21,i,i,i,i,i,i
Nc1nnc(SCc2ccccc2F)n1-c1ccccc1,i,i,i,i,75,i
COc1ccc2cc(CN(CCc3ccccc3)Cc3nnnn3CC3CCCO3)c(=O)[nH]c2c1 (stereo not given),i,i,i,i,i,63.3
Cc1ccccc1-c1nnn(CC(=O)N2CCN(S(=O)(=O)c3ccc(Cl)cc3)CC2)n1,i,i,i,i,62,i
CC(C)(C)Sc1nc(O)cc(=O)[nH]1,i,i,i,i,i,i
CC(=O)Nc1ccc2nc(SCC(=O)Nc3ccc(N4CCOCC4)c(Cl)c3)sc2c1,i,i,i,i,i,76
Cn1nnnc1SCC(=O)Nc1c(Cl)cccc1Cl,i,i,i,i,i,i
CCn1c(/N=C/c2c[nH]c3ccccc23)nc2ccccc21,i,i,i,i,61,90
CCOC(=O)C1CCN(C(=O)CN(c2ccc3c(c2)OCO3)S(C)(=O)=O)CC1,i,i,i,i,i,i
COc1ccc(OC)c(NC(=O)NCc2ccc(F)cc2)c1,i,i,i,i,98.8,i
CCCCN1Cc2cc(C(=O)c3cc(F)ccc3O)cnc2NC1=O,i,i,i,i,i,i
Cc1ccc(S(=O)(=O)c2c(COC(=O)c3ccc(Cl)cc3)c(-c3ccccc3)nn2C)cc1,i,i,i,i,66.9,51.9
CCCCn1nnnc1SCC(=O)NCc1ccco1,i,i,i,i,i,i
COc1ccc2[nH]c3nc(SCc4nnc(-c5ccc(C)cc5)o4)nnc3c2c1,i,i,i,i,52,72
N#Cc1c(NC(=O)CSc2nnc(-c3ccccc3)o2)sc2c1CCCC2,i,i,i,i,i,i
Cc1onc(-c2ccccc2)c1C(=O)NCCc1c[nH]c2ccccc12,i,i,i,i,59,56
COc1ccccc1-n1c(SCC(=O)N2CCOCC2)nc(O)c(Cc2ccccc2)c1=O,i,i,i,i,i,i
Cc1nn(Cc2ccc(Cl)cc2Cl)c(C)c1NC(=O)c1nn(C)cc1Cl,i,i,i,i,i,i
CN1C(=O)C(CC(=O)N2CCN(C(c3ccccc3)c3ccccc3)CC2)N(C)C1=O (stereo not given),i,i,i,i,i,i
